Test systems include SR leukemia; RPMI-8226 leukemia; OVCAR-8 ovarian; OVCAR-5 ovarian; OVCAR-4 ovarian; SK-OV-3 ovarian; IGROV1 ovarian; HS 578T breast; NCI/ADR-RES ovarian; T-47D breast; BT-549 breast; MDA-MB-435 melanoma; SW-620 colon; MCF7 breast; HCT-116 colon; HCC-2998 colon; KM12 colon.
Test in all cases: NCI-60 one-dose screen, 48 h (100 = growth as untreated, 0 = no growth, -100 = all killed)
What all share (settings): 10 µM unless noted

Molecules are shown by their SMILES. About 83,000 compounds went through this panel and 20% of them were active in at least one assay; those are over-represented in the sample as a whole.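 How to read the values: 0–100, growth inhibition (40 = 60% inhibited); 0, no net growth; -100 to 0, cell death (-40 = 40% of starting cells died; -100 = all dead).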 A number with no mark means an inactive call. Calls of active or inactive are those of the source. How the source made its calls: active means growth percent below 10; inactive means the rest.

In the case of `CCn1c2ccc(/C=N/NS(=O)(=O)CCN(C)C)cc2c2cc(/C=N/NS(=O)(=O)CCN(C)C)ccc21`, the growth was 83.8% in the assay with SR leukemia; 99.8% with RPMI-8226 leukemia; 104% in the assay with OVCAR-8 ovarian; 100% with OVCAR-5 ovarian; 99.8% in the assay with OVCAR-4 ovarian; 104% in the assay on SK-OV-3 ovarian. The growth in the assay on IGROV1 ovarian is 77.7%; with HS 578T breast it was 91.1%; with NCI/ADR-RES ovarian, 98.1%; with T-47D breast it was 102%; in the assay with BT-549 breast, 99.1%; in the assay on MDA-MB-435 melanoma it was 96.9%. The growth is 90.8% in the assay on SW-620 colon; 89.4% with MCF7 breast; 99.4% in the assay with HCT-116 colon; 104% in the assay on HCC-2998 colon; 106% with KM12 colon.

As for `C=CCn1c(SCC(=O)Nc2cccc(C(=O)/C=C/c3ccc(Cl)cc3)c2)nc2ccccc2c1=O`, the growth in the assay with SR leukemia is 21%; in the assay on RPMI-8226 leukemia, 9.15% (active); in the assay on OVCAR-8 ovarian it was 95%; in the assay with OVCAR-5 ovarian, 97.9%; in the assay with OVCAR-4 ovarian, 87.6%; in the assay with SK-OV-3 ovarian it was 110%. Moreover, the growth with IGROV1 ovarian was 96.4%; with HS 578T breast, 87.3%; in the assay on NCI/ADR-RES ovarian, 91%; in the assay with T-47D breast, 78.6%; in the assay with BT-549 breast, 94.6%; with MDA-MB-435 melanoma, 92.3%. Further, the growth in the assay on SW-620 colon is 77.4%; in the assay on MCF7 breast, 28.3%; in the assay with HCT-116 colon, 15.4%; with HCC-2998 colon it was 94.8%; in the assay on KM12 colon, 88%.

Regarding `C#CCOc1ccc(/C=N/Nc2nc(-c3cc4cc(Br)cc(Br)c4oc3=O)cs2)cc1`, the growth is 71% in the assay with SR leukemia; 97.1% in the assay with RPMI-8226 leukemia; 100% with OVCAR-8 ovarian; 102% in the assay with OVCAR-5 ovarian; 83.1% in the assay on OVCAR-4 ovarian; 104% in the assay on SK-OV-3 ovarian. In addition, the growth is 98.9% in the assay on IGROV1 ovarian; 91.3% in the assay on HS 578T breast; 94.9% in the assay with NCI/ADR-RES ovarian; 88.6% in the assay on T-47D breast; 91.8% with MDA-MB-435 melanoma; 104% with SW-620 colon. In addition, the growth is 65.9% in the assay on MCF7 breast, 91.8% in the assay on HCT-116 colon, 108% with HCC-2998 colon and 88% with KM12 colon.

Turning to `C#C[C@]1(O)CC[C@H]2[C@@H]3CC=C4c5sc(Nc6ccc(OC)nc6)nc5CC[C@]4(C)[C@H]3CC[C@@]21C`, the growth in the assay with SR leukemia is 7.7% (active); in the assay on RPMI-8226 leukemia it was -21.7% (active); with OVCAR-8 ovarian it was 27.7%; with OVCAR-5 ovarian, 83.9%; in the assay on OVCAR-4 ovarian, 76.1%; in the assay with SK-OV-3 ovarian it was 44.4%. For the same molecule, the growth with IGROV1 ovarian was 29.7%; in the assay with HS 578T breast it was 3.53% (active); in the assay with NCI/ADR-RES ovarian, 59%; in the assay on BT-549 breast it was 33.3%; with MDA-MB-435 melanoma, 48.1%; in the assay on SW-620 colon it was -20.8% (active). In addition, the growth in the assay on MCF7 breast was 4.25% (active); with HCT-116 colon, -48.6% (active); with HCC-2998 colon, 65.5%; in the assay on KM12 colon it was 19.6%.

For the molecule `C#CCOc1ccc(/C=N/Nc2nc(-c3cc(Cl)ccc3Cl)cs2)cc1`, the growth is 87.8% in the assay on SR leukemia; 76.8% with RPMI-8226 leukemia; 93.5% in the assay with OVCAR-8 ovarian; 99.5% in the assay on OVCAR-5 ovarian; 52.8% with OVCAR-4 ovarian; 97.9% with SK-OV-3 ovarian. For the same molecule, the growth was 64.4% in the assay on IGROV1 ovarian; 98.3% with HS 578T breast; 95% with NCI/ADR-RES ovarian; 37.4% in the assay with T-47D breast; 102% with MDA-MB-435 melanoma; 93.9% in the assay with SW-620 colon. Also, the growth in the assay on MCF7 breast is 9.62% (active); in the assay on HCT-116 colon, 86.6%; in the assay with HCC-2998 colon it was 95.8%; in the assay with KM12 colon, 72.5%.

For the molecule `CCOC(=O)c1c(Nc2ccccc2)nn2c(-c3ccc(OC)c(OC)c3)ccnc12`, the growth with SR leukemia was 23.6%; with RPMI-8226 leukemia it was 30.4%; in the assay on OVCAR-8 ovarian it was 50.5%; in the assay on OVCAR-5 ovarian, 84.7%; with OVCAR-4 ovarian it was 72.4%; with SK-OV-3 ovarian, 72%. Moreover, the growth is 102% in the assay on IGROV1 ovarian; 49.4% in the assay on HS 578T breast; 48.9% in the assay with NCI/ADR-RES ovarian; 41.3% in the assay on T-47D breast; 112% in the assay with BT-549 breast; 69.6% in the assay on MDA-MB-435 melanoma. For the same molecule, the growth was 40.9% in the assay with SW-620 colon, 55% with MCF7 breast, 42.7% in the assay with HCT-116 colon and 44.9% in the assay on KM12 colon.

With `COc1cc(NC2=C(Cl)C(=O)c3nc(C)ccc3C2=O)cc(OC)c1`, the growth in the assay on SR leukemia is -3.19% (active); with RPMI-8226 leukemia it was -39.7% (active); in the assay with OVCAR-8 ovarian, -0.815% (active); in the assay on OVCAR-5 ovarian, 22%; in the assay on OVCAR-4 ovarian, -93.3% (active); in the assay with SK-OV-3 ovarian, 93.8%. For the same molecule, the growth was -23.1% (active) with IGROV1 ovarian; -32.8% (active) in the assay with HS 578T breast; -1.26% (active) in the assay with NCI/ADR-RES ovarian; -56% (active) in the assay with T-47D breast; 24.1% in the assay with BT-549 breast; -87.4% (active) in the assay on MDA-MB-435 melanoma. In addition, the growth in the assay on SW-620 colon is -90.2% (active); in the assay on MCF7 breast, -51.7% (active); in the assay on HCT-116 colon it was -97.8% (active); in the assay on HCC-2998 colon, 14.4%; with KM12 colon it was 39.3%.

Turning to `COc1cc(O)c2c(c1)/C=C/C[C@H](O)[C@H](O)C(=O)/C=C\C[C@H](C)OC2=O`, the growth in the assay on SR leukemia was -6.77% (active); with RPMI-8226 leukemia, -4.42% (active); in the assay on OVCAR-8 ovarian it was 19.9%; with OVCAR-5 ovarian, 8.3% (active); with OVCAR-4 ovarian, 18.9%; in the assay on SK-OV-3 ovarian, 75.4%. Also, the growth in the assay on IGROV1 ovarian was 9.18% (active); in the assay on HS 578T breast, -26.4% (active); with NCI/ADR-RES ovarian it was 8.99% (active); with BT-549 breast it was -29.2% (active); in the assay on MDA-MB-435 melanoma, -15.4% (active); with SW-620 colon, -9.76% (active). The growth was 0.782% (active) with MCF7 breast, -16.3% (active) with HCT-116 colon, -41.9% (active) with HCC-2998 colon and 19.1% in the assay with KM12 colon.

Regarding `C/C(=N\NC(=S)Nc1ccc(Br)cc1)c1cc2ccccc2oc1=O`, the growth in the assay on SR leukemia is 0.863% (active); in the assay with RPMI-8226 leukemia it was 16.3%; in the assay on OVCAR-8 ovarian it was 5.84% (active); in the assay on OVCAR-5 ovarian it was 41.3%; in the assay on OVCAR-4 ovarian, 28.2%; in the assay with SK-OV-3 ovarian, 26.1%. Further, the growth with IGROV1 ovarian was 24.6%; in the assay with HS 578T breast, 20.5%; in the assay on NCI/ADR-RES ovarian, 11.4%; with BT-549 breast, 8.5% (active); with MDA-MB-435 melanoma, 11.4%; with SW-620 colon, 27.7%. Besides, the growth is 6.49% (active) in the assay on MCF7 breast, 16.3% in the assay with HCT-116 colon, 29.8% with HCC-2998 colon and 0.612% (active) with KM12 colon.

Values taken from PubChem BioAssay (NCI).
